The results in this text go back to PubChem BioAssay (NCI).

This is part of a sample that, as a whole, favours compounds with a hit. Of some 83,000 tested, about 20% had one in any assay.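 Negative percent growth values reflect cell death: -40 means 40% of the cells present at the start died, and -100 means all died.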 Values without a mark were called inactive. Calls of active or inactive are those of the source. How the source made its calls: active means growth percent below 10; inactive means the rest.

Experiment in all cases: NCI-60 one-dose screen, 48 h (100 = growth as untreated, 0 = no growth, -100 = all killed)
Common to all, as to settings: 10 µM unless noted

For assay [1], the system named is HCT-15 colon.
In assay [2] the test system is HT29 colon.
The test system of assay [3] is SNB-75 CNS.
Assay [4] concerns SNB-19 CNS.
In assay [5] the test system is U251 CNS.
In assay [6] the test system is PC-3 prostate.
The test system of assay [7] is SK-MEL-5 melanoma.
Assay [8] deals with UACC-62 melanoma.
Assay [9] relates to LOX IMVI melanoma.
Assay [10] has as its system SK-MEL-28 melanoma.
In assay [11] the test system is SK-MEL-2 melanoma.
For assay [12], the system named is EKVX NSCLC.
Assay [13] concerns SN12C renal.
The subject of assay [14] is UO-31 renal.
The subject of assay [15] is TK-10 renal.
Assay [16] has as its system ACHN renal.
Assay [17] deals with CAKI-1 renal.
In assay [18] the test system is CCRF-CEM leukemia.
Assay [19] relates to MOLT-4 leukemia.
The test system of assay [20] is A498 renal.

On to `CCOc1cccc(-c2nc(N)nc(Nc3ccccc3SSc3ccccc3Nc3nc(N)nc(-c4cccc(OCC)c4)n3)n2)c1`, for which the growth in [1] was 18.5%; in [2], 110%; in [3], 90.5%; in assay [4], 55.1%; in assay [5], 8.24% (active); in [6], 29.5%. Further, the growth in assay [7] is 88%; in assay [8], 66.2%; in [9] it was 4.82% (active); in [10], 93.6%; in [11] it was 98.1%; in assay [12] it was 60.5%. Besides, the growth is 32.9% in assay [13]; -25.5% (active) in [14]; 102% in [15]; 59.5% in assay [16]; 8.02% (active) in assay [17]; 46.5% in assay [18]. The growth in assay [19] was 56.7%.
Consider `N=C1C(c2nc3ccccc3s2)=C(O)CN1c1cc(Cl)cc(Cl)c1`, for which the growth in assay [1] was 38.6%; in assay [2], 82.6%; in assay [3], 128%; in assay [4] it was 95.2%; in assay [5], 64.7%; in [6], 26.1%. Besides, the growth in assay [7] is 88.9%; in assay [8] it was 78.1%; in [9], 67%; in assay [10], 120%; in [11], 105%; in assay [12], 82.4%. The growth is 86.2% in assay [13]; 60.2% in assay [14]; 115% in [15]; 73.4% in assay [16]; 78% in assay [17]; 98.5% in [20]. For the same compound, the growth in assay [19] was 29.4%.
With `CCCCCN1C=C/C(=C\C(=O)N2CCCc3ccccc32)c2ccccc21`, the growth in [1] was 102%; in [2] it was 73.2%; in [3] it was 108%; in assay [4], 93.9%; in assay [5] it was 87.6%; in assay [6], 86.7%. Moreover, the growth in [7] is 92.7%; in assay [8], 75.2%; in assay [9], 87.3%; in [10], 104%; in assay [11], 90.9%; in assay [12] it was 76.4%. Further, the growth in [13] was 89.9%; in [14], 75.5%; in assay [15] it was 105%; in assay [16], 106%; in [17] it was 80.3%; in assay [18], 69.7%. The growth in assay [19] was 78.5%.
For the compound `COc1cc(C2C3CC4CCCC[C@H]4N3[C@@]3(C(=O)Nc4cc(Cl)ccc43)C2C(=O)c2nc3ccccc3[nH]2)cc(OC)c1OC` (stereo not given in full), the growth is 43.3% in assay [1]; 35.6% in assay [2]; 78.8% in assay [3]; 72.5% in [4]; 56.7% in assay [5]; 43.7% in [6]. The growth was 64.6% in assay [7]; 57.5% in [8]; 58.8% in [9]; 82.4% in assay [10]; 80.5% in [11]; 48.6% in [12]. Moreover, the growth in assay [13] is 63.2%; in assay [14], 34.8%; in assay [15] it was 68.8%; in assay [16], 56.9%; in assay [17], 30.6%; in assay [18], 42.2%. In addition, the growth in assay [19] is 14%.
`CCOC(=O)c1cc(C(=O)c2ccc(OC)cc2)n2ccc(/C=C/c3cc[n+](CC(=O)c4ccc(OC)cc4)cc3)cc12`: the growth in [1] was 85.9%; in [2] it was 16.5%; in [3] it was 57.9%; in [4] it was 31.3%; in assay [5], 53.5%; in assay [6], 64.1%. In addition, the growth in assay [7] was 87.8%; in [8], 99.5%; in assay [9], 25.4%; in [10], 103%; in assay [11], 100%; in [12] it was 87.8%. For the same compound, the growth in [13] is 56.2%; in assay [14] it was 72.7%; in [15], 91.7%; in [16] it was 70.2%; in assay [17], 81.8%; in [20] it was 67.6%. In addition, the growth in assay [18] was -22.5% (active); in assay [19] it was 49.8%.
Consider `N#C/C(=C\c1ccc([N+](=O)[O-])s1)c1nc2cc(Br)ccc2s1`, for which the growth in assay [1] was -52.1% (active); in assay [2], 21.8%; in assay [3], 12%; in assay [4], 7.78% (active); in [5], -20.5% (active); in assay [6], -49% (active). Moreover, the growth in assay [7] is -97.7% (active); in assay [8], 17%; in assay [9], -54.1% (active); in assay [10], 12%; in [11], -41.1% (active); in assay [12] it was -30.8% (active). Further, the growth in [13] is -30.1% (active); in assay [14] it was -52.1% (active); in assay [15] it was 4.33% (active); in assay [16], -56.8% (active); in assay [17], -2.73% (active); in [20], 109%. Moreover, the growth was -19.5% (active) in assay [18] and -18.8% (active) in assay [19].
Regarding `c1ccc2c(-c3nccs3)c[nH]c2c1`, the growth is 94.3% in assay [1]; 98.9% in assay [2]; 90.7% in [3]; 98.1% in assay [4]; 103% in assay [5]; 81.5% in assay [6]. Also, the growth was 95.3% in assay [7]; 93.5% in assay [8]; 99.7% in [9]; 100% in [10]; 112% in assay [11]; 88.6% in assay [12]. The growth in assay [13] is 98.3%; in [14], 85.1%; in assay [15] it was 84.4%; in assay [16], 97.6%; in [17], 95.6%; in assay [18], 111%. Besides, the growth in assay [19] is 91.8%.
As for `CN(C)CCn1c2ccc(Br)cc2c2nc3ccccc3nc21`, the growth in assay [1] was 20.2%; in assay [2], 16.9%; in [3] it was 42.3%; in assay [4], 31.6%; in assay [5] it was 32.2%; in assay [6] it was 34%. Further, the growth is 46.8% in [7]; 57.1% in assay [8]; 14.8% in assay [9]; 84.8% in [10]; 41.8% in assay [11]; 41.6% in [12]. The growth in assay [13] is 26.5%; in assay [14] it was 11%; in assay [15], 62.4%; in assay [16], 9.3% (active); in assay [17], 13.8%; in assay [18], 28.4%. Besides, the growth in assay [19] was 13.7%.
For the compound `O=C1c2ccc3c4c(ccc(c24)C(=O)N1CCCNCc1ccccc1Cl)C(=O)N(CCCNCc1ccccc1Cl)C3=O`, the growth in assay [1] was -46% (active); in [2], -42.5% (active); in [3] it was -97.9% (active); in assay [4], -76.9% (active); in [5], -52.8% (active); in assay [6] it was -37.7% (active). The growth is -96.6% (active) in assay [7]; -59.5% (active) in assay [8]; -53.7% (active) in [9]; -92.2% (active) in [10]; -60.6% (active) in assay [11]; -46.7% (active) in [12]. For the same compound, the growth was -87.1% (active) in assay [13]; -35% (active) in [14]; -54.9% (active) in assay [15]; -39.3% (active) in [16]; -12.6% (active) in assay [17]; -15.5% (active) in [18]. Moreover, the growth in assay [19] was -24.4% (active).
As to `CC1(C)CC(=O)C2=C(C1)N(c1ccc(F)cc1F)C(N)=C(C#N)C2c1cc(Br)ccc1F` (stereo not given), the growth in [1] was 93.8%; in [2], 83.5%; in [3] it was 67.1%; in assay [4] it was 85.8%; in [5] it was 94.8%; in [6] it was 76.8%. Also, the growth was 93% in [7]; 91.1% in assay [8]; 57.5% in assay [9]; 109% in assay [10]; 94% in assay [11]; 94.8% in assay [12]. Moreover, the growth was 96.6% in assay [13]; 81.3% in assay [14]; 104% in [15]; 94.9% in assay [16]; 92.4% in [17]; 91.8% in assay [18]. For the same compound, the growth in assay [19] is 88.9%.
`CCN1Cc2nc3sc(C)c(C)c3c(=O)n2C=C1C`: the growth was 49.7% in assay [1]; 22.1% in assay [2]; 88% in assay [3]; 49.4% in [4]; 24.3% in assay [5]; -6.34% (active) in assay [6]. The growth in assay [7] is 78.7%; in assay [8] it was 46.9%; in assay [9] it was 53.5%; in [10], 67.3%; in assay [11], 91.9%; in assay [12], 59.8%. Besides, the growth in [13] was 57.1%; in assay [14] it was 34.4%; in [15], 87.5%; in assay [16] it was 65.3%; in [17] it was 61.6%; in [20], 108%. Also, the growth in assay [19] is -3.45% (active).
Take `O=S(=O)(NCCCNc1nccc(-c2c(-c3cccc(O)c3)nc3occn23)n1)c1ccc(Cl)cc1`: the growth in assay [1] was 98.7%; in assay [2], 36.3%; in assay [3], 92%; in assay [4], 108%; in assay [5], 102%; in assay [6], 82.7%. Moreover, the growth in assay [7] is 39.8%; in assay [8], 9.05% (active); in [9], 44.4%; in assay [10] it was 30.3%; in assay [11], 52.5%; in assay [12] it was 99.6%. The growth in assay [13] is 71.5%; in assay [14], 89.8%; in assay [15], 143%; in assay [16] it was 81%; in assay [17] it was 75.9%; in [18], 73.2%. In addition, the growth in assay [19] was 71.3%.
For the compound `COc1cc2nc(-c3ccc(Cl)cc3)cc(OCCCN3CCOCC3)c2cc1OC`, the growth is 19.2% in [1]; 22.3% in assay [2]; 37.5% in assay [3]; 73.5% in assay [4]; 47.3% in assay [5]; 54% in assay [6]. The growth in [7] is -52.6% (active); in [8], -20.9% (active); in assay [9], -56% (active); in [10], 60.1%; in assay [11] it was 73.1%; in assay [12] it was 55.7%. Besides, the growth is 38.4% in [13]; 59.6% in assay [14]; 97.9% in assay [15]; 40.6% in assay [16]; -12% (active) in [17]; 61.4% in [18]. In assay [19], the growth was 56.4%.
Take `Cc1ncc(C(=O)Nc2ccc(CN3CCN(C)CC3)c(C(F)(F)F)c2)cc1C#Cc1cnc(N)cc1C#N`: the growth in [1] was -65.2% (active); in assay [2], -86.2% (active); in [3], 37%; in [4], 74.4%; in assay [5] it was -98.6% (active); in assay [6], -55.6% (active). For the same compound, the growth in [7] is -100% (active); in assay [8] it was -83.7% (active); in assay [9] it was -99.9% (active); in assay [10], -94.6% (active); in assay [11], -63.8% (active); in assay [12], 57.5%. The growth in [13] was -5.62% (active); in [14], -96.8% (active); in assay [15], -54.7% (active); in assay [16] it was -100% (active); in assay [17] it was -88.2% (active); in [18] it was 13.6%.
Turning to `CCNc1nc2cc(Nc3ccnc4cc(Cl)ccc34)ccc2o1`, the growth in assay [1] was 40.9%; in assay [2] it was 31.5%; in [3], 83.7%; in assay [4] it was 84.4%; in [5], 74.4%; in [6], 64.3%. Further, the growth is 48.2% in [7]; 70.9% in [8]; 58.5% in assay [9]; 80.7% in [10]; 81.2% in assay [11]; 86% in assay [12]. Moreover, the growth in [13] was 79.3%; in assay [14] it was 70.2%; in [15] it was 81.9%; in assay [16], 88.2%; in assay [17], 71.9%; in assay [18] it was 76.8%.
